Test results from PubChem BioAssay AID624300 (Southern Research Specialized Biocontainment Screening …, 2012).
Screen size: about 2,400 compounds; about 360 (15%) were called active. These entries were drawn from the full list. Results with a measured potency or affinity are listed apart. Unmarked numbers belong to inactive results.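 How the source made its calls: active means viability falls under 70% at one or more tested concentrations, taken as toxicity; inactive means viability stays over 70% at every dose.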

assay: viability loss in HeLa cells – cytotoxicity control for MgcRacGAP inhibitor project, dose response (AID 624300); details: CellTiter-Glo luminescence, 24 h; series mostly up to 100 µM; viability: at the top concentration;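 further: 100% = median of untreated control wells on the same plate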

SMILES	viability [%]
COc1ccccc1N1CCN(CCCOc2ccc(F)cc2)CC1	87.8
Cc1cccc(-c2n[nH]c(=S)n2/N=C/c2ccco2)c1	101
CCOc1cc(CNc2ccc(N3CCOCC3)cc2)cc(Br)c1OCC	99.3
COc1cc(CNc2ccc(N3CCOCC3)cc2)cc(Br)c1OC	96.3
COc1ccc(CNc2ccc(N3CCN(C(C)=O)CC3)cc2)cc1OC	94.6
CCOc1cc(CNc2ccc3c(c2)OCCO3)cc(Br)c1OCC(N)=O	101
O=C(Cn1cnc([N+](=O)[O-])n1)N/N=C/c1ccc(O)cc1O	103
O=S(=O)(c1ccccc1)N1N=C(c2ccc(O)cc2)CC1c1ccco1 (configuration not stated)	82.5
CN(C)c1ccc(NC(=O)c2ccc3nsnc3c2)cc1	103
O=C(c1ccccc1)N1CCN(C2CCCCC2)CC1	99
COc1ccc(/C=N/n2c(-c3n[nH]c4c3CCC4)n[nH]c2=S)c(OC)c1OC	113
Nc1n[nH]c(N)c1N=Nc1ccc2c(c1)OCO2	98.6
O=C(CSc1ccc2ccccc2c1)N1CCN(c2ccc(O)cc2)CC1	114
Oc1ccc(NC(=S)N=Nc2c(O)[nH]c3ccccc23)cc1	87
Oc1ccc(NC(=S)Nc2ccc(F)cc2)cc1	99.5
Oc1ccc(N2CCN(Cc3cc4c(cc3Br)OCCO4)CC2)cc1	110
CC1CCN(CC(=O)Nc2ccc(S(=O)(=O)NC3CC3)cc2)CC1	98.4
Cc1ccc(NC(=O)NC(=O)CN2CCN(c3ccc(O)cc3)CC2)c(C)c1	98.6
CN(c1ccc(O)cc1)c1nc(-c2cccs2)cs1	82
COc1ccc(CNC(=O)CN(C)Cc2ccc(C(C)(C)C)cc2)cc1	87.3
CN1CCN(C=NC2=NN(c3cccc(C(F)(F)F)c3)CC2)CC1	89.4
CCOC(=O)c1[nH]c(=S)n(Cc2ccccc2)c1C(=O)OCC	97.3
CN(C)c1ccc(NC(=O)COC(=O)c2ccc3c(c2)OCO3)cc1	99.3
COC(=O)C1CCN(C(=O)COC(=O)/C=C/c2ccc(O)c(OC)c2)CC1	99.1

SMILES	viability [%]
CSc1nc(/C=C2\C=Nc3ccccc32)c(O)n1C	90.1
CCOC(=O)C1CCCN(C(=S)Nc2ccc(Nc3ccccc3)cc2)C1 (configuration not stated)	98.2
CN(C)c1ccc(-n2cccc2/C=C/[N+](=O)[O-])cc1	110
COc1ccc(-n2cnc(=S)[nH]c2=S)cc1	93
COc1ccc(NC2CCCN(C(=O)c3ccccc3-c3ncc[nH]3)C2)cc1 (configuration not stated)	99.3
CCN1CCN(CCOc2cccc(Cl)c2Cl)CC1	98.5
COc1ccc(NC(=O)c2cc3ccc(O)cc3o/c2=N\O)cc1	101
Cc1sc2ncnc(Nc3ccc(O)cc3)c2c1C	103
CCN(CC)S(=O)(=O)c1cccc(C(=O)N/N=C/c2ccc(OC)c(O)c2)c1	106
Cc1c(O)ccc2c3c(c(=O)oc12)CCCC3	98
Cc1ccc2c(c1)C(C)CC(C)(C)N2C(=O)CN1CCN(C)CC1 (configuration not stated)	98.5
O=c1c(-c2ccccc2Cl)c[nH]n1-c1ccccc1	89.8
O=c1c(-c2cccc(Cl)c2)c[nH]n1-c1ccccc1	84.1
Cc1ccc(OC(=O)CCC(=O)Nc2ccc(C)c(C)c2)cc1	104
COc1cc(/C=C/C(=O)OCC(=O)NC(=O)NC(C)C)ccc1O	94.6
COc1ccc(N2CCN(C(=O)CCCn3nnnc3CN3CCOCC3)C(C)C2)cc1 (configuration not stated)	98.7
O=C1/C(=C\c2ccc(O)cc2)SC(=S)N1/N=C/c1ccc(O)cc1	88.5
Cc1cc(O)ccc1N=Cc1c(C(F)(F)F)[nH][nH]c1=O	96.6
Nc1ccc2c(c1)OCCOCCOCCOCCOCCO2	97.6
Oc1ccccc1CNc1ccc2c(c1)OCCO2	99.8
Nc1ccc2nc(CCCCc3nc4ccccc4[nH]3)[nH]c2c1	96.5
CCOC(=O)c1cc(NCc2cccs2)ccc1N1CCOCC1	95.5
CN1CCN(/N=C/c2nc(-c3ccccc3)n3ccccc23)CC1	103
CN(C)c1ccc(Nc2ccc([N+](=O)[O-])cn2)cc1	109

SMILES	viability [%]
c1cc(CNc2ccc3c(c2)OCCO3)ccn1	105
Cc1ccc(CN2CCN(Cc3ccco3)CC2)cc1	92.4
CN1CCCN(Cc2ccccc2C(F)(F)F)CC1	96.8
Cc1ccc(NC(=O)CN(C)C2CCCCC2)cc1Cl	122
CN1C(=O)NC(c2ccc(O)cc2)C2=C1CN(c1ccc(O)cc1)C2=O (configuration not stated)	111
COc1ccc(/C=N/NC(=O)c2cccc(S(=O)(=O)N3CCCC3)c2)cc1O	98.2
CN(C)c1cc(NC(=O)CN2CCCC2)c2ccccc2n1	91.6
CCOc1ccc(CNC2CCCc3ccccc32)cc1 (configuration not stated)	87
Nc1ccn([C@@H]2O[C@H](CNCC3=CCOc4ccc(O)cc43)[C@@H](O)[C@H]2O)c(=O)n1	103
O=C(c1ccccc1)c1ccc(C(=O)N2CCN(c3ccc(O)cc3)CC2)cc1	91.1
O=C(c1cc(C2CC2)nn1-c1ccccc1)N1CCN(c2ccc(O)cc2)CC1	106
O=C(CN1CCCCCC1)Nc1nc2ccccc2s1	92.9
Cc1ccc(NC(=O)CN2CCC(Cc3ccccc3)CC2)cc1S(=O)(=O)N(C)C	82.5
Cn1c(N2CCOCC2)c(/C=N/O)c2ccccc21	95.4
CN(C)/N=C/c1ccc(N2CCOCC2)cc1	99.3
COc1ccc(NC(=S)NNS(=O)(=O)c2ccc3ccccc3c2)c(OC)c1	103
O=C(NC(=S)N1CCN(c2ccc(O)cc2)CC1)c1ccco1	98.4
COc1cccc(N2CC(C(=O)Oc3ccc4ccccc4c3)CC2=O)c1 (configuration not stated)	102
COc1ccc(Cn2nnnc2C(c2cccnc2)N2CCN(c3ccc(O)cc3)CC2)cc1 (configuration not stated)	94.8
CC1(C)CC(=O)C=C(Nc2ccc(O)cc2)C1	100
CC1(C)CC(=O)C(C=Nc2ccc(O)cc2)=C(O)C1	102
Cc1ccc(/C=N/Nc2ccc(Cl)c(C(=O)O)c2)s1	97.3
CCN(CC(=O)Nc1ccc(S(=O)(=O)N2CCCC2)cc1)CC(=O)Nc1cccc(OC)c1	98.4
Nc1cc(SCc2ccc([N+](=O)[O-])cc2)ncn1	98.7

SMILES	viability [%]
O=[N+]([O-])c1ccc(Oc2cccc3cccnc23)c([N+](=O)[O-])c1	100
Cc1ccc(S(=O)(=O)Oc2ccc(/C=C3/C(=N)N4C(=NC3=O)SN=C4S(C)(=O)=O)cc2)cc1	106
COc1cc2nc(=S)n(CCCN3CCOCC3)c(N)c2cc1OC	98.3
COc1cccc(CNc2ccc3c(c2)ncn3C)c1OC	96.4
CC(Oc1ccc(Cl)cc1Cl)C(=O)Nc1ccc(O)cc1 (configuration not stated)	113
COc1cccc(CNc2ccc(N3CCCCC3)cc2)c1OC	91.9
Oc1ccc(NCc2ccccc2OCc2ccccc2F)cc1	108
O=C(c1c(Cl)cccc1Cl)N1CCN(c2cccc3[nH]ccc23)CC1	85.3
COc1ccc(N2CCC(CNC(=S)Nc3cccc(C)c3)C2)cc1 (configuration not stated)	81.7
Cc1nc2ccccc2n2c(O)c(CC(=O)O)cc12	101
Clc1cc(Cl)c(OCCCCn2cncn2)c(Cl)c1	93.2
COc1cc(/C=N\N=C2/SC(CC(=O)O)C(=O)N2c2ccc(O)cc2)ccc1O (configuration not stated)	108
CCN(CC)S(=O)(=O)c1ccc(C)c(NC(=O)CN2CCN(Cc3ccccc3)CC2)c1	95.8
CCN(CC)c1ccc(S(=O)(=O)N2CCOCC2)cc1NC(=O)COC(=O)/C=C/c1ccc(O)c(OC)c1	91
CCn1cnc2cc(NCc3ccc(OC)cc3)ccc21	98.5
COc1ccc2c(c1)-c1nc(/N=C/c3ccccc3O)sc1CC2	111
Cn1cccc1/C=N/N1CCN(c2ccccc2)CC1	104
Cc1cc(=O)[nH]c(N/N=C/c2ccc(O)c(O)c2)n1	101
COc1cc(/C=N/Nc2cccc3cccnc23)cc(OC)c1O	95.5
COc1cc(/C=N/NC(=O)c2nc(C)cc(C)n2)ccc1O	105
Cc1cc(C)n(CCC(=O)N/N=C/c2ccc(O)cc2)n1	96.2
COc1cc(/C=C/C(=O)OCC(=O)N2CCCc3ccccc32)ccc1O	97.4
COc1cc(/C=C/C(=O)OCC(=O)NC(=O)NC(C)(C)C)ccc1O	88.8
COc1cc(/C=C/C(=O)OCC(=O)NC2CCS(=O)(=O)C2)ccc1O (configuration not stated)	109

SMILES	viability [%]
COc1ccc(N2CCN(C(c3cccs3)C(C)NC(=O)c3ccco3)CC2)cc1 (configuration not stated)	94.4
O=C1NN(c2ccc(Br)cc2)C(=O)/C1=C\c1ccc(O)cc1O	87.2
O=C1NN(c2ccccc2)C(=O)C1=Cc1ccccc1O	104
C(=N\N1CCOCC1)/c1nc(-c2ccccc2)n2ccccc12	101
COc1cc(OC)cc(C(=O)N2CCN(Cc3ccccc3Br)CC2)c1	86.6
COc1cc(/C=N/NC(=O)CCN2CCCCC2)ccc1O	101
COc1ccc2nc(C)cc(SCC(=O)N/N=C/c3ccc(O)c(O)c3)c2c1	97.9
COc1ccc2c(/C=N/Nc3ccc(C(=O)O)cc3)c[nH]c2c1	102
COc1ccc2c(c1)-c1nc(/N=C/c3cccc(OC)c3O)sc1CC2	112
COc1cc(/C=N/Nc2ccccn2)cc(OC)c1O	91.8
CN1CCCCCC1=Nc1ccccc1C#N	92.2
CCn1c(C)nc2cc(C(=O)N/N=C/c3cccc(O)c3O)ccc21	108
O=c1/c(=C/c2ccc(O)cc2)sc2n1CCCN=2	102
Cc1c(N=Nc2ccc(O)cc2)c(=O)n(-c2ccccc2)n1C	103
Oc1ccc(Nc2ccnc3cc(Cl)ccc23)cc1	95.1
NC(=S)NNc1ccnc2cc(Cl)ccc12	88
Cc1ccc(NCc2ccco2)cc1C	105
COc1cc(/C=N/NC(=O)CCC(=O)Nc2ccc(F)cc2)ccc1O	103
CN(C)c1ccc(N/C=C/C(=O)C(C)(C)C)cc1	96.1
COc1cc(/C=N/N=C(\N)c2nonc2N)ccc1O	91.8
CNc1nnc(-c2ccc(N(C)C)cc2)s1	106
